Hits are enriched below; roughly 18% of the tested compounds scored in any of these assays.
IL1B secr inh – qHTS for Inhibitors of Inflammasome Signaling: IL-1-beta AlphaLISA Primary Screen | THP-1 LPS/ATP IL-1B secretion, AlphaLISA, 16 h; stronger effect = lower value | activity change, % at 57.5 µM | 360,000 tested, 4.7% active | AID 743279, 2014; in the data active = activity change below about -50%; inconclusive = mostly about -30% to -49%
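Secreted IL-1B measured by AlphaLISA bead assay after 16 h compound exposure of THP-1 cells; compounds (final up to 57.5 uM) added 1 h before LPS (250 ng/mL) and ATP (1.25 mM) stimulation; lower signal means less secretion.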
DT40 TDP1 CPT – qHTS for Inhibitors of human tyrosyl-DNA phosphodiesterase 1 (TDP1): qHTS in cells in presence of CPT | AID 686979, 2013 | Potency, µM (titrated, usually from 46.2 µM), actives largely listed as inhibitors | chicken DT40 Tdp1-/-;hTDP1 cells + 20 nM CPT, ATP luminescence, 48 h | 420,000 tested, 12% active; note: nearly all actives have a fitted effect of over 55% in size
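Cell growth measured by CellTiter-Glo luminescence after a minimum 48 h, 37 C compound exposure with 20 nM CPT in Tdp1-knockout DT40 cells stably expressing hTDP1, seeded 400/well; qHTS titration format.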
DT40 TDP1 no CPT – qHTS for Inhibitors of human tyrosyl-DNA phosphodiesterase 1 (TDP1): qHTS in cells in absence of CPT; 420,000 tested, 15% active; Potency, µM (series often up to 46.2 µM), usual class: inhibitors; DT40 Tdp1-/- hTDP1 cells, no CPT, ATP luminescence, 48 h; note: nearly all actives have a fitted effect of over 55% in size
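Cells were dispensed at 400 per well, compounds added by pin tool, plates incubated ≥48 hr at 37 °C, then CellTiter-Glo added for 30 min at room temperature before luminescence reading. Line: DT40 Tdp1-/- complemented with hTDP1; camptothecin omitted.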
CtBP-E1A blk – qHTS Assay for Inhibitors of the CtBP/E1A Interaction | CtBP / adenovirus E1A interaction (AlphaScreen) | AlphaScreen GST-E1A/His-CtBP binding, 1536-well; stronger effect = lower value | activity change, % (concentration not given with the values) | 340,000 tested, 0.49% active; in the data active = activity change below about -65%; inconclusive = mostly about -30% to -63%
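Steps: dispense buffer (Tris pH 8.0, NaCl 300 mM, TCEP 1 mM, BSA, Tween 20); add 5X protein mix (GST-E1A, His-CtBP, 125 nM each); pin 23 nL compound; 2 h at 37 °C, dark; add 5X beads (50 ug/mL); 1 h; read.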
TDP1 inh – qHTS Assay for Inhibitors of Tyrosyl-DNA Phosphodiesterase (TDP1); Tyrosyl-DNA phosphodiesterase 1 (Homo sapiens), Q9NUW8; recombinant TDP1, AlphaScreen DNA substrate cleavage; Potency, µM (highest dose often 130 µM), hits mostly inhibitors; 350,000 tested, 0.28% active; AID 485290, 2010; note: nearly all actives have a fitted effect of over 40% in size
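Signal: AlphaScreen proximity between streptavidin donor and anti-FITC acceptor beads on intact substrate. Reaction: Tdp1 1 nM, substrate 15 nM final, 5 min RT after 15 min compound preincubation.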
Six1-Eya2 blk – qHTS Assay for Inhibitors of the Six1/Eya2 Interaction | activity change, % (concentration not given with the values) | AlphaScreen GST-Six1/His-Eya2 binding, biochemical; stronger effect = lower value | AID 651725, 2012 | 360,000 tested, 0.56% active; in the data active = activity change below about -65%; inconclusive = mostly about -30% to -63%
Target sequence (O00167 whole entry, looked up): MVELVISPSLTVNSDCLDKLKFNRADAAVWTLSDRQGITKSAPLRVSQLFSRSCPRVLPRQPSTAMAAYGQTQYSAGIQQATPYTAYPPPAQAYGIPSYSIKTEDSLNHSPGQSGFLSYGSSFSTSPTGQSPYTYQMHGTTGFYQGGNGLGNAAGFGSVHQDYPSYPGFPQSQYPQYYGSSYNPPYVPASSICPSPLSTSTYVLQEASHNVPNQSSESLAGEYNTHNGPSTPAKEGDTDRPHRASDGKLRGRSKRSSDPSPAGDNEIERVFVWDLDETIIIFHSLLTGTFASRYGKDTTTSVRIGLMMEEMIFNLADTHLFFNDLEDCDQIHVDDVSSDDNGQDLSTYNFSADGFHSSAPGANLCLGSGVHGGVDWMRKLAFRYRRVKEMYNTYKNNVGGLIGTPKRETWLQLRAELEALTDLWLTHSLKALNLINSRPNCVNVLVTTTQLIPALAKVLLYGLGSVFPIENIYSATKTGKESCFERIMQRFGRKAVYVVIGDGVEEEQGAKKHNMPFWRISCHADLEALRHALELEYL
Target sequence (Q15475 whole entry, looked up): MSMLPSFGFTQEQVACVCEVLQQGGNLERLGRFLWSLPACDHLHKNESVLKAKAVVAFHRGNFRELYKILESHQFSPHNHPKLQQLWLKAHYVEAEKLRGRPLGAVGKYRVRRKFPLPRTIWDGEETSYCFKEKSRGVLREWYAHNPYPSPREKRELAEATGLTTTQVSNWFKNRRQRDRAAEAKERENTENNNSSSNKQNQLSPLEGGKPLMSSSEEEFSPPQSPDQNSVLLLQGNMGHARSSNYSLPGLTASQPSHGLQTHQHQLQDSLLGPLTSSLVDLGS
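AlphaScreen luminescence read after one hour at 37 °C in darkness. Pin-transferred compounds met GST-Six1 and His-Eya2 protein (5X stock 250 nM/500 nM) plus glutathione donor and Ni-chelate acceptor beads (5X, 50 ug/mL).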
Of the large screens only hits and unclear results are named; the others gave an inactive call. Unless noted, calls come from the whole dose curve; as a rule, active = well fitted curve in the direction sought with a large enough effect; inconclusive = small, poorly fitted or top-dose-only effect, or another doubt; inactive = no such curve, though single readings can be large; an effect the other way counts as inactive or inconclusive.

CC1CC(C)CN(C(=O)CCS(=O)(=O)c2ccc3c(c2)NC(=O)CS3)C1 (centres undefined)	DT40 TDP1 CPT inconclusive, DT40 TDP1 no CPT inconclusive
O=[N+]([O-])c1cccc(-c2nnn(C34CC5CC(CC(C5)C3)C4)n2)c1	DT40 TDP1 CPT inconclusive, DT40 TDP1 no CPT 18µM
CCOc1ccc(CCNC(=O)c2cn(-c3cccc(OC)c3)c(=O)c3ccccc23)cc1	DT40 TDP1 CPT inconclusive, DT40 TDP1 no CPT 21µM (no result: IL1B secr inh, CtBP-E1A blk, Six1-Eya2 blk)
CCCn1c(=O)c2ccccc2n2c(SCC(=O)NCc3cccs3)nnc12	DT40 TDP1 CPT inconclusive, DT40 TDP1 no CPT 15µM
COc1ccc(-c2cc(C)no2)cc1S(=O)(=O)N(C)c1cccc(C)c1	DT40 TDP1 no CPT inconclusive
CCC(CC)C(=O)Nc1cccc(C(=O)Nc2ccc3c(c2)OCO3)c1	DT40 TDP1 CPT 25.9µM, DT40 TDP1 no CPT inconclusive
Cc1ccc(Cn2nnc3c(=O)[nH]c(C4CCN(S(=O)(=O)c5ccc(S(=O)(=O)NC6CC6)cc5)CC4)nc32)cc1	IL1B secr inh inconclusive, DT40 TDP1 CPT inconclusive, DT40 TDP1 no CPT inconclusive
CC(C)Oc1ccc(/C(O)=C2/C(=O)C(=O)N(CCCn3ccnc3)C2c2cccnc2)cc1 (centres undefined)	none
CCCc1cc(=O)oc2cc(C)cc(OCC(=O)NCc3cccnc3)c12	none
O=C1NCCNC(=O)c2ccccc2OCCOc2ccccc21	DT40 TDP1 CPT inconclusive, DT40 TDP1 no CPT inconclusive (no result: CtBP-E1A blk)
O=C(c1ccco1)N1CCc2[nH]nc(-c3ccc(Cl)cc3)c2C1	IL1B secr inh -72
CSc1ccc(CN2CCC(C)(Oc3ccc(-n4ccnc4)cc3)C2)cc1 (centres undefined)	IL1B secr inh inconclusive, DT40 TDP1 CPT 18µM, DT40 TDP1 no CPT 18µM, CtBP-E1A blk inconclusive, Six1-Eya2 blk inconclusive (no result: TDP1 inh)
Brc1ccc(CSc2ccc3nnc(-c4cccnc4)n3n2)cc1	DT40 TDP1 CPT inconclusive, DT40 TDP1 no CPT 21µM, Six1-Eya2 blk inconclusive
O=C(Cc1ccc(S(=O)(=O)N2CCOCC2)s1)N1CCN(c2cccc(C(F)(F)F)c2)CC1	DT40 TDP1 CPT 7.31µM, DT40 TDP1 no CPT 3.66µM
COc1cc2oc(-c3ccccc3)cc(=O)c2cc1O	none (no result: IL1B secr inh, CtBP-E1A blk, Six1-Eya2 blk)
O=C(NC(=S)NCC1CCCO1)c1ccc(Cl)cc1 (centres undefined)	DT40 TDP1 CPT inconclusive, DT40 TDP1 no CPT inconclusive
Cc1nc2ccn(Cc3cccs3)c(=O)c2cc1C(=O)NCc1ccccc1	none (no result: IL1B secr inh, CtBP-E1A blk, Six1-Eya2 blk)
N#Cc1cccc(NC(=O)N2CCC3(CC2)CCN(C(=O)c2ccco2)CC3)c1	DT40 TDP1 no CPT inconclusive (no result: IL1B secr inh, CtBP-E1A blk, TDP1 inh, Six1-Eya2 blk)
Cc1cc(O)c2c(CN3CCN(Cc4ccccc4)CC3)cc(=O)oc2c1	DT40 TDP1 CPT inconclusive, DT40 TDP1 no CPT 15µM (no result: CtBP-E1A blk, TDP1 inh)
Cc1ccc(N2C(=O)C3C4C=CC(CNC(=S)N5CCN(c6ccccn6)CC5)(O4)C3C2=O)cc1 (centres undefined)	DT40 TDP1 CPT 23.1µM, DT40 TDP1 no CPT 18.4µM (no result: CtBP-E1A blk, TDP1 inh)
Cc1ccc(S(=O)(=O)NNC2=NS(=O)(=O)c3ccccc32)c(C)c1	none
O=C(NCCO)/C(=C\c1ccc([N+](=O)[O-])o1)NC(=O)c1ccccc1	DT40 TDP1 CPT inconclusive, DT40 TDP1 no CPT 29µM
CCOC(=O)c1cc(-c2ccccc2)nn1-c1ccccn1	none
Fc1ccc(N2CCN(c3nc(CN4CCOCC4)nc4scc(-c5ccccc5)c34)CC2)cc1	DT40 TDP1 CPT 23µM, DT40 TDP1 no CPT 15µM (no result: CtBP-E1A blk)
O=C(CSc1nnc(CNC(=O)c2cccs2)o1)c1ccccc1	DT40 TDP1 no CPT inconclusive
Cn1c(/C(C#N)=C/c2ccncc2)nc2ccccc21	IL1B secr inh -52, DT40 TDP1 CPT inconclusive, DT40 TDP1 no CPT 21µM (no result: CtBP-E1A blk)

Bioassay records: PubChem, National Center for Advancing Translational Sciences (NCATS)
